Bioassay records as filed in PubChem BioAssay.
Most compounds without a hit are left out; they make up all but 2.9% or so of the library.
TRPML1 agonist: qHTS for Agonists of the Human Mucolipin Transient Receptor Potential 1 (TRPML1) | 410,000 compounds, 0.12% hits | Mucolipin-1 (Homo sapiens), Q9GZU1 | AID 624414, 2012 | TRPML1-expressing cells, Ca2+ dye fluorescence, FDSS | activation, % (test concentration not listed); in the data active means activation above about 50%; inconclusive means mostly about 30% to 49%; further: 0% is about no effect
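In this qHTS format, compounds were pin-transferred onto Ca8-dye-loaded TRPML1-DL cells induced with Tet overnight, and intracellular Ca2+ fluorescence was recorded kinetically for 110 s after a 10 s baseline. A subsequent 4uM final 54-4 (EC80) addition followed by a second 110 s read served as the antagonist phase.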
D3 antag: qHTS of D3 Dopamine Receptor Antagonist: qHTS; D(3) dopamine receptor (Homo sapiens), P35462; D3R cells, DiscoveRx beta-arrestin luminescence, antagonist mode; active compounds read low; max response, negative = inhibition, %; 360,000 compounds, 2.5% hits; AID 652054, 2013; in the data active means max response below about -50%; inconclusive means no clear call, values can overlap the other calls; further: on the % scale 0 is the no-effect control and ±100 the full control effect
Target sequence (P35462 whole entry, looked up): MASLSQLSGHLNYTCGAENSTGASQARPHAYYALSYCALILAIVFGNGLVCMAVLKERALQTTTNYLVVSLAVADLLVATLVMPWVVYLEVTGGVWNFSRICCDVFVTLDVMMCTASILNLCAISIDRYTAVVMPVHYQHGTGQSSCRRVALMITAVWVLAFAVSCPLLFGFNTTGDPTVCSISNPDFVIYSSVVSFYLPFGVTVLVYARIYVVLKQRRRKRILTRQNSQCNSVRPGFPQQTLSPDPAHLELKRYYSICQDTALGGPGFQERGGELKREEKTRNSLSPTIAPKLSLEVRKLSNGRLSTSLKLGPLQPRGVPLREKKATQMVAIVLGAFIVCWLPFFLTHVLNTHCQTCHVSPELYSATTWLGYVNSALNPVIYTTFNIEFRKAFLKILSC
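Cells expressing the human receptor were seeded at 1500 cells/well, incubated overnight at 37 degrees C in 5% CO2, then exposed to library compounds with dopamine controls for 90 minutes at 37 degrees C before luminescent detection.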
D3 ag: qHTS of D3 Dopamine Receptor Agonist: qHTS; D(3) dopamine receptor (Homo sapiens), P35462; 410,000 compounds, 0.58% hits; D3R DiscoveRx beta-arrestin cells, luminescence, 90 min; max activation, %; AID 652048, 2013; in the data active means max activation above about 30%; further: 0% is about no effect
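Cells at 1500/well, incubated overnight, then treated with pinned compounds (dopamine as control) for 90 min at 37 degrees C. DiscoveRx reagent added for 30 - 60 minutes at room temperature; luminescence read.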
TRPML1 blocker: qHTS for Inhibitors of the Human Mucolipin Transient Receptor Potential 1 (TRPML1); TRPML1-inducible cells, Ca2+ dye fluorescence, FDSS; active compounds read low; inhibition of EC80 agonist-evoked calcium signal; activity change, negative = inhibition, % (test concentration not listed); 390,000 compounds, 0.02% hits; in the data active means activity change below about -50%; inconclusive means between about -30% and that limit;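 further: stimulus is agonist 54-4 at its EC80 concentration; on the % scale 0 is the no-effect control and ±100 the full control effect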
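Tet-induced TRPML1-DL cells loaded with Ca8 no-wash calcium dye were read kinetically on FDSS. Compound addition was followed by EC80 agonist 54-4 (4 uM final); inhibition was read over 110 s.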
* marks the source's active call; other numbers are inactive results; ! = a repeat was not active.

CCOc1cc(C2c3c(-c4cc(C)ccc4O)n[nH]c3C(=O)N2CCCOC(C)C)ccc1O (configuration not stated) was read as TRPML1 agonist 3, D3 ag 6 and TRPML1 blocker 4.
`O=C(NC(NC(=S)Nc1ccc(Cl)cc1Cl)C(Cl)(Cl)Cl)c1cccc([N+](=O)[O-])c1` (configuration not stated) gave TRPML1 agonist 0, D3 antag -58*, D3 ag -2 and TRPML1 blocker -1.
For c1ccc(CCN(Cc2ccccc2)C2CCN(C3CCCC3)CC2)cc1 the results were TRPML1 agonist -1, D3 antag -65*, D3 ag -17 and TRPML1 blocker -3.
`CCCCNc1c(-c2cccc(SC3CCCCC3)c2)nc2ccc(Cl)cn12` gave TRPML1 agonist 0, D3 antag 88, D3 ag 69*! and TRPML1 blocker 3.
For Cn1c(CNC2CCCCC2)c(C#N)c2ccccc21 the results were TRPML1 agonist 0, D3 antag -77*, D3 ag -6 and TRPML1 blocker 10.
`CCc1ccc(OCC(=O)Nc2ccc(Cl)c(-c3nc4ncccc4o3)c2)cc1` gave TRPML1 agonist 1, D3 ag 1 and TRPML1 blocker 22.
Oc1ccc(Oc2ccc3c(C(F)(F)F)cc(C(F)(F)F)nc3n2)cc1 was read as TRPML1 agonist 5, D3 antag 85, D3 ag 44* and TRPML1 blocker 17.
COc1c(Cl)cnn(-c2ccc(C)cc2)c1=O was read as TRPML1 agonist -1, D3 antag 3, D3 ag -3 and TRPML1 blocker 12.
`CCC(=O)N1CCc2cc(Br)cc(S(=O)(=O)CCC(=O)NCCc3cccc(C)c3)c21` gave TRPML1 agonist 3, D3 ag -5 and TRPML1 blocker 19.
Screening C=CCc1ccc(OCCCNCc2ccccc2)c(OC)c1 returned D3 antag -79* and D3 ag -21.
`Cc1ccc2nc(/C=C/c3ccc(N(C)C)cc3)ccc2c1` gave TRPML1 agonist 20.
`CN=c1scc(-c2ccc(OC)cc2)n1/N=C(\C)c1cccnc1` gave TRPML1 agonist 1, D3 antag 27, D3 ag 35* and TRPML1 blocker 1.
For O=[N+]([O-])c1cc(S(=O)(=O)C(F)(F)F)ccc1N1CCN(c2ccccc2)CC1 the results were TRPML1 agonist 0, D3 antag -54*, D3 ag -20 and TRPML1 blocker 26.
Screening c1ccc(CN2CCN(c3nc(NCc4ccco4)c4ccccc4n3)CC2)cc1 returned TRPML1 agonist 1, D3 antag -82*, D3 ag -13 and TRPML1 blocker 18.
For S=C(NC1CCCCC1)NC1CC2CCC(C1)N2Cc1ccccc1 (configuration not stated) the results were TRPML1 agonist 0, D3 antag -79*, D3 ag -18 and TRPML1 blocker 20.
COc1ccccc1C(=O)N1CCC(N2CCN(c3ccccc3OC)CC2)CC1 was read as TRPML1 agonist 0, D3 antag -65*, D3 ag -45 and TRPML1 blocker -8.
N/C(=N\NS(=O)(=O)c1ccccc1C(F)(F)F)c1ccccn1 was read as TRPML1 agonist 3, D3 antag 1, D3 ag 1 and TRPML1 blocker -30.
Screening O=S(=O)(O)CCCS(=O)(=O)O returned D3 ag 4.
`Cc1cccc(Cn2cnc3c(nnn3Cc3ccc(F)cc3)c2=O)c1` gave TRPML1 agonist 4, D3 antag 22, D3 ag 1 and TRPML1 blocker 24.
Cc1ccc(OCCCC(=O)NCc2ccco2)cc1 was read as TRPML1 agonist 1, D3 antag -30, D3 ag 22 and TRPML1 blocker -9.
O=C(CCCN1Cc2ccccc2C1)c1ccc(F)cc1 was read as TRPML1 agonist 0, D3 antag -151*, D3 ag -15 and TRPML1 blocker -15.
Screening O=C(NCCc1csc(-c2cccc(F)c2)n1)c1cccs1 returned TRPML1 agonist 2, D3 ag -9 and TRPML1 blocker 6.
Screening S=C(NCCc1ccccc1)NC1CC2CCC(C1)N2Cc1ccccc1 (configuration not stated) returned TRPML1 agonist 0, D3 antag -74*, D3 ag -14 and TRPML1 blocker 1.
`COc1cc(/C=C2\SC(=O)N(c3ccc(Cl)cc3)C2=O)cc([N+](=O)[O-])c1O` gave TRPML1 agonist -1, D3 antag -70*, D3 ag -22 and TRPML1 blocker 3.
For CC1CC(C)CN(CCOc2cccc(Cl)c2Cl)C1 (configuration not stated) the results were TRPML1 agonist 1, D3 antag -71*, D3 ag 16 and TRPML1 blocker 8.
For O=C(c1ccc(Cl)c(Cl)c1)N1CCN(c2ccccn2)CC1 the results were TRPML1 agonist 3, D3 antag -11, D3 ag 1 and TRPML1 blocker 3.
For O=C1c2ccccc2S(=O)(=O)c2cc(N3CCC(C(=O)N4CCCCC4)CC3)ccc21 the results were TRPML1 agonist 8, D3 antag 49, D3 ag 38* and TRPML1 blocker 5.
Screening CS(=O)(=O)N1CCN(c2ccccc2NC(=S)NC(=O)c2cccs2)CC1 returned TRPML1 agonist 0, D3 antag 0, D3 ag -10 and TRPML1 blocker 1.
For O=C(Nc1nnc(-c2ccccc2Cl)o1)c1ccco1 the results were TRPML1 agonist 4, D3 antag 25, D3 ag 2 and TRPML1 blocker -18.
CN(C)c1ccc(CCc2ccnc3ccccc23)cc1 was read as TRPML1 agonist -1.
Screening CC(CN1c2ccccc2Sc2cccnc21)N(C)C (configuration not stated) returned D3 ag -17.
Screening O=c1[nH]c(CN2CCN(C/C=C/c3ccccc3)CC2)nc2cc(Cl)ccc12 returned TRPML1 agonist 0, D3 antag -53*, D3 ag -20 and TRPML1 blocker -4.
Screening COC(=O)c1ccsc1NC(=O)CCS(=O)(=O)c1ccccc1 returned TRPML1 agonist 1, D3 antag 10, D3 ag 2 and TRPML1 blocker 7.
COC(=O)c1ccc(-n2c(/C=C\c3cccc(Br)c3)nc3ccccc3c2=O)cc1 was read as TRPML1 agonist 1, D3 ag -6 and TRPML1 blocker -12.
For O=C(NCCc1ccc(O)c(O)c1)C1COc2ccccc2O1 (configuration not stated) the results were TRPML1 agonist 1, D3 antag 13, D3 ag 92* and TRPML1 blocker 3.
`Cc1ccc(CCNS(=O)(=O)c2cnc[nH]2)cc1` gave TRPML1 agonist 0, D3 antag -66*, D3 ag -4 and TRPML1 blocker -1.
